Screening data from PubChem.
Rows were chosen to be rich in hits. Some 3.1% of all compounds tested hit in one or more screens of this group.
TR SRC2 fluor cs – Texas Red fluorescence interference in TRb-SRC2 counter-screen; TRb/SRC2 Texas Red total fluorescence interference; Potency, µM (series often up to 106 µM), for the others: at the top dose fluorescence change, negative = quenching; 280,000 compounds, 0.29% hits; AID 1479; active means well fitted curve in either direction with a large enough effect; inconclusive means small, poorly fitted or top-dose-only effect
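Flags fluorescent or light-absorbing compounds by total fluorescence, S + 2P, at 555 nm excitation and 632 nm emission. Mixture: 20 nM Texas Red SRC2 peptide, 0.6 uM human TRb LBD, 1 uM T3, 5% DMSO; compound exposure 5 h at ambient temperature.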
TRb-SRC2 inh – disrupts binding of human TR beta to SRC2; Potency, µM (series often up to 106 µM), without a hit: at the highest dose activity change, negative = inhibition, most hits filed as inhibitors; TRbeta-SRC2 peptide binding, fluorescence polarization; receptor liganded with 1 µM T3; P10828; 280,000 compounds, 0.065% hits;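 further: plate controls were bound peptide for no effect and peptide without receptor for full effect; nearly all actives have a fitted effect of over 50% in size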
Target sequence (P10828 whole entry, looked up): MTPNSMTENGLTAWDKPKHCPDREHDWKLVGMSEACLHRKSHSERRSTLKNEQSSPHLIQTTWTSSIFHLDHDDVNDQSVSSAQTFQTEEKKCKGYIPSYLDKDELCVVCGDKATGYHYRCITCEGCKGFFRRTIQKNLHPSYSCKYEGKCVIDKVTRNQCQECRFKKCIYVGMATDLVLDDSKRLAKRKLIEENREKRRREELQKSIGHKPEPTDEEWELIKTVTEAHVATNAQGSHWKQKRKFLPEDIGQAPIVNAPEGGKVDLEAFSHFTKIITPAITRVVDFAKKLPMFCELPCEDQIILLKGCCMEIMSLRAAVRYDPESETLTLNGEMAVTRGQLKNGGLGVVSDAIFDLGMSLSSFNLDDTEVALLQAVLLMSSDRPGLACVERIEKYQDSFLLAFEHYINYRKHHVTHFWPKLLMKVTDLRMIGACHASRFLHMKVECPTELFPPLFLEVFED
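Each compound concentration gave % activity, normalized to unbound and bound Texas Red SRC2 controls, from polarization read after 5 hr ambient incubation with T3-loaded human TRb LBD.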
Tau ThT inhib – blocks human tau fibril formation measured by thioflavin T; recombinant tau K18 P301L, heparin-induced fibrillization, ThT fluorescence; 270,000 compounds, 2.1% hits; Potency, µM (highest dose often 57.4 µM), for inactives: at the top dose activity, negative = inhibition, most hits filed as inhibitors; P10636; AID 1460; further: nearly all actives have a fitted effect of over 55% in size
Target sequence (P10636 561-689 P618L limits assumed): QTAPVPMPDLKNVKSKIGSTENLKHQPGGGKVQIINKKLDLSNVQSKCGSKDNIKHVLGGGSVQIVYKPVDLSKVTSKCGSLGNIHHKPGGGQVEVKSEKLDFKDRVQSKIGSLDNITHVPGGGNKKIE
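Heparin-induced fibrillization of the P301L-mutant K18 repeat-domain fragment of human tau was followed by ThT binding in quantitative high-throughput format.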
Tau fibril FP – blocks human tau fibril formation measured by polarization; K18 P301L tau heparin fibrillization, Alexa594 FP, 6 h; Potency, µM (top dose mostly 57.7 µM), for inactives: top-dose activity, negative = inhibition, most hits filed as inhibitors; 280,000 compounds, 0.39% hits; AID 1468; further: nearly all actives have a fitted effect of over 55% in size
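Compound effects on tau fibrillization are measured by Alexa 594 fluorescence polarization (ex 555, em 632 nm). K18 P301L tau is used at 15 uM with 0.24 uM labeled tracer, and 20 uM heparin induces aggregation over 6 hr at 37 C.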
Tau fluor counter – counter-screen for tau fibril formation inhibitors; 280,000 compounds, 0.93% hits; Potency, µM (titrated, usually from 57.7 µM), for the others: at the highest dose activity change, negative = decrease; tau K18 P301L Alexa594 fluorescence, heparin fibrillization; further: nearly all actives have a fitted effect of over 55% in size
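Human tau K18 P301L (15 uM unlabeled, 0.24 uM Alexa 594-labeled) in 100 mM sodium acetate pH 7 with 20 uM heparin, 6 hr at 37 C. ThT 30 uM added, 1 hr ambient; Alexa 594 FP and total fluorescence read at 555/632 nm.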
RGS12 GoLoco inh – RGS12 GoLoco-Gai1 interaction inhibition; P63096; Gai1:RGS12 GoLoco peptide FP, rhodamine, 10 min; Potency, µM (titrated, usually from 61.6 µM), without a hit: at the top dose activity, negative = inhibition, hits mostly inhibitors; 230,000 compounds, 0.44% hits; AID 880; active means well fitted inhibition curve with a large enough effect, not every such curve was filed as active; inactive means no such curve, though single readings can be large or run the other way; further: nearly all actives have a fitted effect of over 30% in size
* = called active by the depositor; ? = inconclusive; . = not tested or not shown; [ ] = remark or other dose. Unless noted, the call rests on the fitted dose curve; in most records, active means well fitted curve in the direction sought with a large enough effect; inconclusive means small, poorly fitted or top-dose-only effect, or another doubt; inactive means no such curve, though single readings can be large; an effect the other way counts as inactive or inconclusive. Unless noted, on the % scale 0 is the no-effect control and ±100 the full control effect; potency means the concentration at half of the fitted maximal effect.

SMILES	TR SRC2 fluor cs	TRb-SRC2 inh	Tau ThT inhib	Tau fibril FP	Tau fluor counter	RGS12 GoLoco inh
CN1CCN(CCc2cn3ncc(C#N)c3nc2-c2ccc(F)cc2)CC1	1%	-8%	-3%	2%	0%	7%
COc1cc(-c2nc3ccc(C)cn3c2Nc2ccc(Cl)cc2)ccc1O	-2%	-8%	?	?	8.9µM*[quencher]	.
COC(=O)c1ccc(Cn2c(C)cc(C)[n+]2C)o1	1%	-13%	-4%	2%	4%	18µM*
Cc1ccc(-c2nn(-c3cc(Cl)ccc3[N+](=O)[O-])c(=O)c3ccccc23)cc1	4%	3%	-11%	?	-18%	7%
c1ccc2c(-c3csc(-c4ccncc4)n3)c[nH]c2c1	-4%	0%	3.2µM*	-6%	13µM*[quencher]	14%
COC(=O)N1CCC[C@@]2(CCN(C(=O)Nc3cccc(C#N)c3)C2)C1	.	.	.	.	.	-19%
Cc1cc(N/N=C/c2c[nH]c3ccccc23)c2ccccc2n1	-3%	-2%	-12%	-3%	-24%	5%
C(=N\Nc1nc2ccccc2s1)/c1cccs1	-4%	2%	14µM*	?	14µM*[quencher]	0%
CCn1c(-c2cc(-c3cccc(OC)c3)nc3ccccc23)n[nH]c1=S	0%	-17%	-16%	-2%	-28%	9%
COc1ccc(C(=O)c2sc(Nc3ccccc3)c(C(=O)Nc3ccc(OC)c(OC)c3)c2N)cc1	-2%	2%	16µM*	?	16µM*[quencher]	-10%
NC(N)=NCCC[C@H](N)C(=O)O	0%	7%	-4%	1%	-2%	11%
O=C(CCCCCn1c(=O)[nH]c2ccsc2c1=O)NCc1ccc(F)cc1	0%	-3%	2%	3%	-9%	1%
O=C(Nc1ccccc1)Nc1ccc(Cl)c([N+](=O)[O-])c1	1%	-7%	?	?	11µM*[quencher]	-4%
CC(=O)Nc1ccc(Br)c2ccccc12	-1%	5%	0%	-2%	-2%	41%
CC(=O)C1=C(c2ccccc2)N(C(C)=O)n2c(C)nnc2S1	-4%	1%	11µM*	?	-17%	4%
COC(=O)c1ccccc1N/C=C1\CCc2c(c(C)nn2-c2ccccn2)C1=O	-23%	?	14µM*	?	?	1%
CCCCCCN	-1%	0%	.	.	.	28µM*
O=C(/C=C/c1ccccc1)c1ccccc1	-4%	-4%	?	16%	6%	9%
CN1CCc2c(sc3c2C(=O)NC(c2ccc(C(C)(C)C)cc2)N3)C1 (centres undefined)	20%	-6%	16µM*	?	-20%	.
COc1ccc(OC(C)C(=O)NCCC2=CCCCC2)cc1 (centres undefined)	-1%	-1%	-12%	-9%	-10%	18%
COc1ccc(Br)cc1C1CC(=O)N2CN(Cc3ccccc3)CSC2=C1C#N (centres undefined)	-2%	8%	28µM*	?	-21%	-2%
O=C(NCc1ccco1)c1ccc2nc3sc4c(c3c(=O)n2c1)CCCC4	-4%	-6%	14µM*	22µM*	-22%	13%
Cc1[nH]c2c(C)cccc2c1CCNC(=O)c1cc2ccccc2oc1=O	1%	0%	-18%	-5%	?	.
CCCN1C(=O)S/C(=C/c2ccc(N3CCOCC3)o2)C1=O	-4%	3%	?	?	?	62%
CCOC(=O)c1cn(Cc2ccc(Cl)cc2Cl)c2cc(C)nn2c1=O	0%	5%	-8%	1%	-10%	18%
SMILES	TR SRC2 fluor cs	TRb-SRC2 inh	Tau ThT inhib	Tau fibril FP	Tau fluor counter	RGS12 GoLoco inh
CC(C)c1ccc(NC(=S)NCCc2c[nH]c3ccccc23)cc1	-1%	7%	?	2%	11µM*[quencher]	0%
CC(/C=C1\SC(=S)N(C(C(=O)O)c2ccccc2)C1=O)=C\c1ccccc1 (centres undefined)	-3%	3%	32µM*	-13%	-13%	-67%
CCCN1C(=O)/C(=C/c2ccc(N3CCOCC3)cc2)NC1=S	-1%	0%	?	?	?	30%
CC(=O)c1ccc(N=Nc2ccc(N(C)C)cc2)cc1	-3%	2%	1µM*	-7%	-26%	11%
Cc1cc2c(cc1NS(=O)(=O)c1ccc(Br)cc1)n(C)c(=O)c(=O)n2C	2239µM*[quencher]	-21%	-7%	-3%	-3%	.
CCCCSc1nn[nH]n1	0%	-4%	-15%	-2%	-10%	3%
N#C/C(=C\c1ccc(-c2ccc(C(=O)O)cc2)o1)C(=O)Nc1ccccc1C(=O)O	-16%	4%	2.5µM*	2%	-25%	.
Cc1ccc(Cn2c(/C=C/c3ccco3)nc3ccccc32)cc1	0%	-5%	25µM*	?	?	157%
Cc1[nH]n(-c2ccccc2)c(=O)c1N=Nc1ccccc1O	0%	-2%	?	?	?	44%
COc1ccc(Cl)cc1NC(=O)c1c(NCc2sccc2C)sc2c1CCCC2	-2%	4%	4µM*	?	?	.
COc1ccc(-c2nc(SCC(=O)Nc3ccc4c(c3)OCCO4)c(-c3ccc(F)cc3)[nH]2)cc1OC	-3%	4%	-12%	5%	6.3µM*[quencher]	.
COCCNc1ncnc2onc(-c3ccc(F)cc3)c12	-4%	-8%	1%	-8%	-2%	.
CN(C)C(=S)NC(C)(C)C	0%	-8%	-3%	2%	1%	-2%
O=C(CSc1nnc(SCc2ccc(Cl)cc2)s1)N1CCOCC1	-2%	4%	6%	2%	9%	-19%
Cc1ccc2scc(N3CCN(c4ccccc4)CC3)c(=O)c2c1	2%	7%	4µM*	-5%	-30%	.
COC(=O)CCC(=O)OC1(C)C(=O)C2=CN(CCCCO)C(c3ccc(OC)cc3)=CC2=C(Br)C1=O (centres undefined)	-1%[11.2 µM]	0%[11.2 µM]	15%[11.5 µM]	6%[11.6 µM]	6%[11.6 µM]	2%[14.2 µM]
COc1cccc(C(=O)Nc2c3c(nc4c2CCC4)CCCC3)c1	-1%	8%	13%	0%	10%	0%
COc1ccc(NS(=O)(=O)c2cc(NC(=O)c3ccco3)ccc2N2CCCCC2)cc1	0%	5%	-3%	-9%	?	8.9µM*
COC(=O)c1ccccc1NC(=O)CN1CCN(c2ccccn2)CC1	1%	-1%	-2%	-10%	-4%	7%
CCOC(=O)C1=C(C)NC(=O)NC1c1cccc(OC)c1OCc1ccccc1Cl (centres undefined)	2%	3%	-16%	-13%	-4%	-1%
O=C(Nc1ccc(F)cc1)Nc1ccc(N2CCOCC2)c2nonc12	4%	-11%	2.8µM*	14%	-23%	11%
